Tests used:
Assay in all cases: log2 ratio of Biotin-Ahx-Ub-VS probe labelling (fragment/DMSO); higher = less target engagement (more negative = stronger competition), active = hit call of the paper (q ≤ 0.05, log2 ratio ≤ -1)
Conditions in all cases: compound concentration: 200 uM; treatment time: 3 h
USP19 = molecular target: T1, USP19 (UniProt O94966)
T1 sequence (whole entry): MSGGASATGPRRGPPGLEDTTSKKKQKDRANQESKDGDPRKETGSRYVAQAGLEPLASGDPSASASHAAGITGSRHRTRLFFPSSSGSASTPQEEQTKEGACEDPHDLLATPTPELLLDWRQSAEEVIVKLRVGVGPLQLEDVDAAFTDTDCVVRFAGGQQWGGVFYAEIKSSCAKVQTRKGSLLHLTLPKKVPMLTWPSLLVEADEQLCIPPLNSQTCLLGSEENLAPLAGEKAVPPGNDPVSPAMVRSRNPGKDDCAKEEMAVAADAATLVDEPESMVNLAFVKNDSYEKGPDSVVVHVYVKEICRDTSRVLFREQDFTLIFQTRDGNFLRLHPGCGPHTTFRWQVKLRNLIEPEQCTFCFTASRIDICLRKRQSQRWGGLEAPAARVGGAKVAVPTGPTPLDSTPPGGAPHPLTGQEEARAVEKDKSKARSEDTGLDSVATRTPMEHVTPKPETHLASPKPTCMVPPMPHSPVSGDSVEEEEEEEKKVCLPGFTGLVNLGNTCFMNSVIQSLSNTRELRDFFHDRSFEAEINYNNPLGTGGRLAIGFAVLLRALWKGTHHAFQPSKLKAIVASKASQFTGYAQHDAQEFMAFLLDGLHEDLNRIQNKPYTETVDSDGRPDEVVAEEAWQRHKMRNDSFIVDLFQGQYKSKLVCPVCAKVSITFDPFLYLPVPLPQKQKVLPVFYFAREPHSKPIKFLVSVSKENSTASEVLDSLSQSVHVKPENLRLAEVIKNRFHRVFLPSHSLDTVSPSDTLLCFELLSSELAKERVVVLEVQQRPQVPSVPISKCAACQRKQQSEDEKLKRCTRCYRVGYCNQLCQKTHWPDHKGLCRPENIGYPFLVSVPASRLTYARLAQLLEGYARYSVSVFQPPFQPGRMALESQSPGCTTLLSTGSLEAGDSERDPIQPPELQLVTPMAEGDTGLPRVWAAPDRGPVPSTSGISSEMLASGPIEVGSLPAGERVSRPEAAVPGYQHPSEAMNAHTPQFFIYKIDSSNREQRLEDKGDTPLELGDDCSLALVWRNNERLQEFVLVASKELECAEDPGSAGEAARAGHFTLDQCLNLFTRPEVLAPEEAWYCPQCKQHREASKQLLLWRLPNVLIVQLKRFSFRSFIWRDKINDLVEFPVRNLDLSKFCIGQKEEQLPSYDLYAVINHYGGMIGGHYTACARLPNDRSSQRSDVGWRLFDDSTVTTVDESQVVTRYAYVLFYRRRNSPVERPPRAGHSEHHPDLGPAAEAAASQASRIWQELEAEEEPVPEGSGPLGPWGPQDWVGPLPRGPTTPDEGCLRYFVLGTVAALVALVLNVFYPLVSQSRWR
Procedure, shortened: (§1)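 Fragment (200 µM) or vehicle was incubated for 3 h with triplicate HEK293T lysate samples of 495 µg, which were then treated with Biotin-Ahx-Ub-VS at 0.5 µM final for 1 h. Labelled DUBs were enriched on NeutrAvidin, digested with LysC and trypsin, and analysed by diaPASEF LC-MS/MS. Values are average log2 fragment/vehicle ratios from an unpaired t-test on global-median-normalised Spectronaut label-free quantities, using proteins with ≥2 unique peptides.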

USP22 = molecular target: T2, USP22 (UniProt Q9UPT9)
T2 sequence (whole entry): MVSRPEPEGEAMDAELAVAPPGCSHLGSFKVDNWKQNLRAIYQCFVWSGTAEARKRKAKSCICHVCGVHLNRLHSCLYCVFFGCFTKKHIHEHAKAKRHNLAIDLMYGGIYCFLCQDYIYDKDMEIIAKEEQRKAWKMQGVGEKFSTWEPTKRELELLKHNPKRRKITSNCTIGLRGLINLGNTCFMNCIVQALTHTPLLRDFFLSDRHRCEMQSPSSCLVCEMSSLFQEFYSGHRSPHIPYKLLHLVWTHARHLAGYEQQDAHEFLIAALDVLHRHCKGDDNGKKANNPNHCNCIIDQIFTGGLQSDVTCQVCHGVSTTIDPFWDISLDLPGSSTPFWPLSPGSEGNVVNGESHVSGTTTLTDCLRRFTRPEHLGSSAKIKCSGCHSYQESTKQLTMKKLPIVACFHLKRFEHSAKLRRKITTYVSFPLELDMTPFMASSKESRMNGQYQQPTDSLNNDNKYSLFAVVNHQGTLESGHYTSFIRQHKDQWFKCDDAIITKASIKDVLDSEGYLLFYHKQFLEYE
Procedure, shortened: as §1

USP24 = USP24 (UniProt Q9UPU5)
Procedure, shortened: as §1

USP25 = molecular target: T3, USP25 (UniProt Q9UHP3)
T3 sequence (whole entry): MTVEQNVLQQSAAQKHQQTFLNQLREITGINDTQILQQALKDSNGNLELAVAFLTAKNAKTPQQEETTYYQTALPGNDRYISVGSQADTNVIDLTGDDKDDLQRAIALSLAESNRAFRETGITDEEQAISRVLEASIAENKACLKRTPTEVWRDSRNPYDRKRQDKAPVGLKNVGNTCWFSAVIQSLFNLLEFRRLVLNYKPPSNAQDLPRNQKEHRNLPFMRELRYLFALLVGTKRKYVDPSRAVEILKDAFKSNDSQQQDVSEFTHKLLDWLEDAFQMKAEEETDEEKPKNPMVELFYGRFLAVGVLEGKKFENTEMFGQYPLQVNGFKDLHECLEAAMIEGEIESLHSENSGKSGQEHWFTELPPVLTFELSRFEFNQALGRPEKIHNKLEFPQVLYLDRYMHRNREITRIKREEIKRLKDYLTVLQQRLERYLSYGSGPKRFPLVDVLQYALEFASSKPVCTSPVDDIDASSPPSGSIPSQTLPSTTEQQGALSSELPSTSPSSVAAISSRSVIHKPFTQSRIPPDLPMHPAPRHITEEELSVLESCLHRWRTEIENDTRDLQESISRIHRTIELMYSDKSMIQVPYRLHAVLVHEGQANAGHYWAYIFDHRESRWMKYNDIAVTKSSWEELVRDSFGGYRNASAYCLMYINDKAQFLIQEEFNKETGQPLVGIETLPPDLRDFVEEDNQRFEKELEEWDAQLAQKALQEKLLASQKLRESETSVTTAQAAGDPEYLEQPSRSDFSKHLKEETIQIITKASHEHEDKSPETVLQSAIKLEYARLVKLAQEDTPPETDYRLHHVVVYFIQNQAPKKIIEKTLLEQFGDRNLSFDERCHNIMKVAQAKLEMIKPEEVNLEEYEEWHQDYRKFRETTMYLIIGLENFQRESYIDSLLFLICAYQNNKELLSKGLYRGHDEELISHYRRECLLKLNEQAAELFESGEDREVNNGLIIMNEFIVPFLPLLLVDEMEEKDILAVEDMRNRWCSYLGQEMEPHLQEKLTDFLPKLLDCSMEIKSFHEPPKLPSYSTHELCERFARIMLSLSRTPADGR
Procedure, shortened: as §1

USP28 = molecular target: T4, USP28 (UniProt Q96RU2)
T4 sequence (whole entry): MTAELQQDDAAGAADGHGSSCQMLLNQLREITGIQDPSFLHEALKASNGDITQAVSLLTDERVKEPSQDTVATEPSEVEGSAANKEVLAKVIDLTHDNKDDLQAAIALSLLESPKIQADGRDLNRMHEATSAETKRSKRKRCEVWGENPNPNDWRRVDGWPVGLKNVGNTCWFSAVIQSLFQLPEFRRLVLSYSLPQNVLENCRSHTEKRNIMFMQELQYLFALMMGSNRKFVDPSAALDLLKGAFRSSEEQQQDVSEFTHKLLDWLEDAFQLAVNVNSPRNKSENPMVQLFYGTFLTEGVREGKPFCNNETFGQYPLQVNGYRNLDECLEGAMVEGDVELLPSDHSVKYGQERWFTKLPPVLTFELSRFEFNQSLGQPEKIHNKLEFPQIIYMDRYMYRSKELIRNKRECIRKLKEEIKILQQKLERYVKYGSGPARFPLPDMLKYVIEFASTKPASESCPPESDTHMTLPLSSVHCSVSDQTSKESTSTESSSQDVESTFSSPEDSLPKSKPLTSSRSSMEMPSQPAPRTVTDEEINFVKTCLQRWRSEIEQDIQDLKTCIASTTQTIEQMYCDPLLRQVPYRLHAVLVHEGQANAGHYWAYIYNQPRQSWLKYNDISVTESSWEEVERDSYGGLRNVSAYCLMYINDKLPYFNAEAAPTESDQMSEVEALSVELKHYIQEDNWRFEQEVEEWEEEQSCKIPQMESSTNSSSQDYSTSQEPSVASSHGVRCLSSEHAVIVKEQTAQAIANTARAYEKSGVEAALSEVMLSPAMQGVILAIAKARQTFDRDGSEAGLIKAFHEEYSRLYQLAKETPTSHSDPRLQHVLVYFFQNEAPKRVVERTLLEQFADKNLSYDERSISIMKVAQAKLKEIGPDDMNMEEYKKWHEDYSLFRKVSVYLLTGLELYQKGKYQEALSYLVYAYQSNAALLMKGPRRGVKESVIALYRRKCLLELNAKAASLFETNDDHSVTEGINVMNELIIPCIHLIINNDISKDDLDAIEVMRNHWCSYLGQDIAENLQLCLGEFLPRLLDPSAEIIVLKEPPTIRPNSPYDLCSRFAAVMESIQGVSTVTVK
Procedure, shortened: as §1

Measured: log2 ratio of Biotin-Ahx-Ub-VS probe labelling

Sequence of USP24 (Q9UPU5 whole entry): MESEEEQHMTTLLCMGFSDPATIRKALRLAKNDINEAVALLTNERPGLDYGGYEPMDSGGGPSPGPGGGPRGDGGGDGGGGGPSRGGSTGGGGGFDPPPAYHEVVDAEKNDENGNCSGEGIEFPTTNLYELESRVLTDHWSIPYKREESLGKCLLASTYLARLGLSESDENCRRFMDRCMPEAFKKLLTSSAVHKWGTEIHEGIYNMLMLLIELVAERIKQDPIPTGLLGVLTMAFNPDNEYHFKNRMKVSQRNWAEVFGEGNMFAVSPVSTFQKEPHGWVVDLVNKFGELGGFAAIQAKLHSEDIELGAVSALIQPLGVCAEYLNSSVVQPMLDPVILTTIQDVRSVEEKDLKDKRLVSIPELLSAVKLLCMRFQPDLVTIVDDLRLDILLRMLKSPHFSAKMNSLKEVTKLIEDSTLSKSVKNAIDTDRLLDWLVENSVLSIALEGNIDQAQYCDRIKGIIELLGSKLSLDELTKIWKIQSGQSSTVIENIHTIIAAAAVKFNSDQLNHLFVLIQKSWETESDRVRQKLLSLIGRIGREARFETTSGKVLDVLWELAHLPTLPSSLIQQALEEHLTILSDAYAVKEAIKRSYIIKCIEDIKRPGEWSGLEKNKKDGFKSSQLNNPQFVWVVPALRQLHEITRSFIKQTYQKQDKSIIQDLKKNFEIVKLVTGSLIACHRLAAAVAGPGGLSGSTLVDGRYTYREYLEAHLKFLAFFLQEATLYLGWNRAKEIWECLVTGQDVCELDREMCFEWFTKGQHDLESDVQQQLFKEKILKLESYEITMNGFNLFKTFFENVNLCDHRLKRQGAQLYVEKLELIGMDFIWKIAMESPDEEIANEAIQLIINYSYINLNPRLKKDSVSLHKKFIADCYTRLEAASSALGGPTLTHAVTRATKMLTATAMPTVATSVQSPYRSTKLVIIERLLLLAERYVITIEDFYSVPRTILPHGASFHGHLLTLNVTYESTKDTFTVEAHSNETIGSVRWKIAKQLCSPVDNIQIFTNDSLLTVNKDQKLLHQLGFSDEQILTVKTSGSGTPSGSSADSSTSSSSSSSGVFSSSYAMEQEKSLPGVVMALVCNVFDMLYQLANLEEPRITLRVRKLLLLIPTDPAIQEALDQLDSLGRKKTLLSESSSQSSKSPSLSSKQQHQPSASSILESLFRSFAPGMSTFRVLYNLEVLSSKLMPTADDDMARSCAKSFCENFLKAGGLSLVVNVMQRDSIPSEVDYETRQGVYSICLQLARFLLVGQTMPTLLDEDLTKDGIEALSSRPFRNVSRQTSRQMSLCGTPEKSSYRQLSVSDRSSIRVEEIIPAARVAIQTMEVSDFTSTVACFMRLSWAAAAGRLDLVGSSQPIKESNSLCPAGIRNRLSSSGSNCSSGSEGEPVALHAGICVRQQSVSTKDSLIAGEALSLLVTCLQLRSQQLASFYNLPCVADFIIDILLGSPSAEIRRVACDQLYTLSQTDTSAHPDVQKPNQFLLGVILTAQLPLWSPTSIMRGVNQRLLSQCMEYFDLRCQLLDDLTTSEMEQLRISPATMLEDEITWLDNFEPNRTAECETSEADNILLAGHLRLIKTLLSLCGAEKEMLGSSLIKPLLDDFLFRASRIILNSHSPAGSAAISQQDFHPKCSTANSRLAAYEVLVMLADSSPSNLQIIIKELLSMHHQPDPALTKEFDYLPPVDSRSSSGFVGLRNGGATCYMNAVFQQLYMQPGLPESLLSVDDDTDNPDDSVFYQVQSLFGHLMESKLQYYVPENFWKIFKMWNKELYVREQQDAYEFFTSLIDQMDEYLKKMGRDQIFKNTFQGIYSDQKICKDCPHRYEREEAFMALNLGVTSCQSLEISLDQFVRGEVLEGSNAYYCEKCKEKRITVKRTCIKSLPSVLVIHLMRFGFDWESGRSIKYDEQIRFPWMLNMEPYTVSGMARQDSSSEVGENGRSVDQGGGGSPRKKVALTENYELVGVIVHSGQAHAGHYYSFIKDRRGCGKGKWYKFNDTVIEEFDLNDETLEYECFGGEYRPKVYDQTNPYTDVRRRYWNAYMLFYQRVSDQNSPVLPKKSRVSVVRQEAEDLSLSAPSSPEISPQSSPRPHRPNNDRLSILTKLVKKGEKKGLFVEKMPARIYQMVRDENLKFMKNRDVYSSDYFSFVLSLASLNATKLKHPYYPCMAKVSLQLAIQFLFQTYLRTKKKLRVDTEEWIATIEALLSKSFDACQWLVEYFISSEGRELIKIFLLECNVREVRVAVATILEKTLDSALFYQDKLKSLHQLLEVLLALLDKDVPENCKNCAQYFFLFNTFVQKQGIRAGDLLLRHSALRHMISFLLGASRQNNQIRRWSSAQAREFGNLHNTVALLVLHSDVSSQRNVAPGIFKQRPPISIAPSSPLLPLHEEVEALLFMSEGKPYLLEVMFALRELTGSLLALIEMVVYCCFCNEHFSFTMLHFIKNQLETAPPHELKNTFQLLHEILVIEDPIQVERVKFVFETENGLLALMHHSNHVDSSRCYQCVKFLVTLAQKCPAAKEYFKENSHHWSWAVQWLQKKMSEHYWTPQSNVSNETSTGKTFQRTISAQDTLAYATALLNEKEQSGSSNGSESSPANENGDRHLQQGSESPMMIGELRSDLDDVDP

O=C(CCl)N1CCC(C(O)c2ccc(F)cc2)CC1 (stereo not given)
inactive: USP19 0.0656 | USP22 0.13 | USP24 -0.164 | USP25 0.058 | USP28 -0.0428

From the supplement of paper PMC11732987, “Enantioselective OTUD7B fragment discovery through chemoproteomics screening and high-throughput optimisation” (Communications Chemistry, 2025)
